Results on five molecules are retold here after PubChem BioAssay.

Inconclusive results are not listed. The source made the active and inactive calls.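 How the source made its calls, unless noted: active means inhibition over a set limit, the all-compound mean plus 3 SD, in both replicate runs; inconclusive means over that limit in just one replicate run; inactive means at or under that limit in both runs.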

As a reminder, the viability is a read-out of living cells in per cent, often relative to untreated cells. As usually defined, the inhibition is the change of the read-out against control, counted positive when it falls.

Assay [1] can be described thus: reducers of endogenous Her2 protein level, primary screen, SKBR3 breast tumor cells, AlphaScreen, ATP viability (AID 461;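 active means Her2 level under about 52% in both replicate screens, with viability over 70% of control, limit read from the data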;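 on Her2 level: lower value means less Her2 protein in the cells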;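 on viability: percent of carrier control wells set as 100% viability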). The conditions noted are these: 18-24 h, measured here: SKBR3 viability, ATP luminescence, at 10 µM. A general note: Alpha assays give light when donor and acceptor beads are brought close together.
The target in assay [2] is Receptor tyrosine-protein kinase erbB-2 (Homo sapiens) (UniProt P04626). The description is as above. Conditions: 18-24 h, at 10 µM, stronger effect = lower value.
Sequence of Receptor tyrosine-protein kinase erbB-2 (Homo sapiens) (P04626 whole entry, looked up): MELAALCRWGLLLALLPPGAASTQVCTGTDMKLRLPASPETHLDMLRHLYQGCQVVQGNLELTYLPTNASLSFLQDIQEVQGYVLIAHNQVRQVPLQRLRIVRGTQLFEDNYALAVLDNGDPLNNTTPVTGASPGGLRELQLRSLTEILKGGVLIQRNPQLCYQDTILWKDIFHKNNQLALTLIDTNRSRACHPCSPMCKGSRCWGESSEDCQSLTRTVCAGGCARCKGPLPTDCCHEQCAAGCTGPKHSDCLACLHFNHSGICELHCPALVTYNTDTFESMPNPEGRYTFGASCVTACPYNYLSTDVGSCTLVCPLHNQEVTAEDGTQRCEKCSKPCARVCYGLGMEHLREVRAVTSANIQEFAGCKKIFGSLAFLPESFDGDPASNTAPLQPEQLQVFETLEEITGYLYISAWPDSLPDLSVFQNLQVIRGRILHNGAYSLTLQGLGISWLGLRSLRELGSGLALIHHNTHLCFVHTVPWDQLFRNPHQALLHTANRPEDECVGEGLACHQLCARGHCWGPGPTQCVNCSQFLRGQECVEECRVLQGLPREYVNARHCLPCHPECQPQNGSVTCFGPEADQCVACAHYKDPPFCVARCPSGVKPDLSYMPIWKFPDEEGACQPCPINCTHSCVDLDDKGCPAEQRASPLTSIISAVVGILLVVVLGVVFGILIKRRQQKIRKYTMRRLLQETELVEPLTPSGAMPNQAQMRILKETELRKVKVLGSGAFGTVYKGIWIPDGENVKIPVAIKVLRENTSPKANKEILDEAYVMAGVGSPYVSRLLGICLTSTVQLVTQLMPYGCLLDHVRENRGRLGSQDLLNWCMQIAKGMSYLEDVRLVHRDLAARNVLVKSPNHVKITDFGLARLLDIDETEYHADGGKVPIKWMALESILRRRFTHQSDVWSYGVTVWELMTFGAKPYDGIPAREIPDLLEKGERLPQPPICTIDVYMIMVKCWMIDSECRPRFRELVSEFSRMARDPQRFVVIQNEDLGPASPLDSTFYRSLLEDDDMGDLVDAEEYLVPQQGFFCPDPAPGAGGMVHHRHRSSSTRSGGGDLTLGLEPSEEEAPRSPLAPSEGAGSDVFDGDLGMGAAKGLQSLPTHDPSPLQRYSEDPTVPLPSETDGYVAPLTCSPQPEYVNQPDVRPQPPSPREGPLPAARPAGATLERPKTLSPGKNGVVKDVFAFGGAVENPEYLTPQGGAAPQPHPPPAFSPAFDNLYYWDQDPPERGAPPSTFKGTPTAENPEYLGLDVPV
A short description of assay [3]: SK-BR-3 cell growth inhibitors, pilot screen, 24 h, human (AID 572;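 active means viability at or below 10% of carrier control in both of two separate runs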;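 further: compound exposure lasted between 18 and 24 h rather than exactly 24 h; 100% = carrier-treated control wells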). Conditions: SK-BR-3 viability, CellTiter-Glo luminescence, at 10 µM, stronger effect = lower value.
A short description of assay [4]: HUVEC growth inhibition – cell-based, human, primary screen (AID 575;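 active means viability at or below 30% in both replicate assays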;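 further: 100% = median of untreated cell wells with 0.1% DMSO on each plate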). The conditions noted are these: HUVEC proliferation, CellTiter-Glo luminescence, 72 h; at 10 µM; stronger effect = lower value. For orientation: In ATP-based viability assays light output follows the ATP content of the culture.
Assay [5] can be described thus: growth inhibitors of H69AR lung tumor, primary screen, human, duplicate replicates (AID 580;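 active means viability at or under a set limit in both replicates, limit being median viability minus 3 SD, cut at about 48% in these data, passing the limit was not always enough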;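 further: 100% = mean luminescence of untreated wells and 0% = no signal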). The conditions noted are these: H69AR lung tumor cells viability, ATP luminescence, 72 h; at 10 µM; stronger effect = lower value.
Assay [6] in a line: reversal of MRP1-mediated doxorubicin resistance, pilot screen, H69AR cells, doxorubicin co-treatment (AID 601;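 active means viability loss from added drug above about 55%, and viability with drug at most 40%, in both replicates, limit read from the data, passing the limit was not always enough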). The conditions noted are these: CellTiter-Glo, 72 h, at 10 µM; for differential viability (reversal): stronger effect = higher value.
A short description of assay [7]: 384-well plate pilot, post-Golgi transport modulator project, inhibition of yeast transport mutant growth (AID 636; in the data active means inhibition above about 31%). Conditions: absorbance 615 nm, about 18 h, stronger effect = higher value.
Assay [8] is described as follows: growth suppression of yeast trafficking mutant, preliminary HTS, modulators of trafficking downstream of Golgi apparatus project, 1536-format plate, OD 615 nm (AID 637; in the data active means inhibition above about 30%). Conditions: yeast transport mutant growth, absorbance 615 nm, 18 h; stronger effect = higher value.
The nature of assay [9]: OD615 S. cerevisiae growth inhibition, permissive medium, pilot counter-assay, permissive growth control for S. cerevisiae lifespan shortening project (AID 705;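 active means growth inhibition above 25% in both replicates, a cutoff set 3 SD above the mean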). Conditions: OD615, 24 h, at 10 µM, stronger effect = higher value.
Assay [10] is described as follows: Restrictive medium S. cerevisiae growth inhibition, OD615, pilot screen of yeast lifespan reduction project, restrictive growth control (AID 706;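 active means growth inhibition above a set limit, 3 SD over mean compound inhibition, in both replicates, cut at about 43% in these data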;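 further: modified DeaD lifespan yeast strain shifted to restrictive glucose medium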). The conditions noted are these: OD615, 48 h, at 10 µM, stronger effect = higher value.
Assay [11] in a line: viability gain of MRP-1-high H69AR cells under doxorubicin, pilot screen, MRP-1 activator project, CellTiter-Glo, duplicate (AID 807;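 active means viability increase at or above a cutoff of the median across tested compounds plus 3 SD, cut at about 8.5% in these data, passing the limit was not always enough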;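 further: compound pretreatment 18-22 h then 72 h combined with doxorubicin; 0% = doxorubicin alone and 100% = vehicle without doxorubicin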). The conditions noted are these: H69AR viability with doxorubicin, CellTiter-Glo luminescence; at 10 µM; stronger effect = higher value.
The nature of assay [12]: growth suppression of beta-catenin knockout HCT116, pilot screen, human colon tumor cells (AID 823;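 active means cell viability at or below a set limit in both duplicate runs, the limit being the all-compound median minus 4 SD, cut at about 23% in these data, passing the limit was not always enough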;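 further: 0% = wells killed by 20 µM Hyamine and 100% = untreated DMSO cell wells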). The conditions noted are these: CellTiter-Glo, 60 h, at 10 µM, stronger effect = lower value.
A short description of assay [13]: inhibitors of the yeast RAM network, pilot screen, dse1pr::URA3 reporter, 5-FOA selection (AID 869).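 Further: 0% = DMSO wells with no growth and 100% = 10 µM 1-NA-PP1 with full growth; RAM network block rescues cells from 5-FOA so hits raise OD615 growth.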 The conditions noted are these: S. cerevisiae dse1pr::URA3 5-FOA growth, OD615, 2 d; at 10 µM; stronger effect = higher value; strain carries analog-sensitive mutant Cbk1 kinase.
Assay [14] is described as follows: RAM signaling pathway blockade in yeast – S. cerevisiae, Pdr1DBD-CYC8 efflux-inhibited sensitized strain, primary screen (AID 1298;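 active means RAM network inhibition above 8.4% in each of two replicates, 3 SD over the compound average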;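 further: 0% = DMSO untreated cells without growth and 100% = 10 µM 1-NA-PP1 full growth; higher means more yeast growth rescued from 5-FOA killing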). The conditions noted are these: S. cerevisiae cbk1-as DSE1-URA3 strain, 5-FOA growth OD615, 2 d; at 50 µM; stronger effect = higher value.
The mark [15] stands for this setting: H69AR cells + 2 uM doxorubicin, measured here: viability with 2 uM doxorubicin, stronger effect = lower value.
The mark [16] stands for this setting: H69AR cells, compound alone cytotoxicity.

For `O=C(c1ccco1)N1CCN(C(=O)c2sccc2-c2ccccc2)CC1`, the viability in [1] is 93%; in assay [3], 93% (inactive); in [4], 86.2% (inactive); in assay [5] it was 83% (inactive); in [6] (setting [15]), 89.8%; in [6] (setting [16]), 83%. Also, the viability in assay [12] was 94.6% (inactive). The Her2 level in assay [2] is 104% (inactive). Also, the differential viability (reversal) in assay [6] (H69AR cells + 2 uM doxorubicin) was -6.79% (inactive). The inhibition in assay [7] was 2.3% (inactive); in [8], -4.92% (inactive); in [13], 2.49% (inactive). Moreover, the growth inhibition is -18.7% (inactive) in [9] and -9.14% (inactive) in assay [10]. The viability increase in [11] is -5.64% (inactive). Further, the RAM network inhibition in assay [14] was 4.79% (inactive).
On to `c1nc(NCC2(N3CCOCC3)CCCCC2)c2ccsc2n1`, for which the viability in assay [1] is 82.5%; in assay [3] it was 82.5% (inactive); in assay [4], 97.7% (inactive); in [5] it was 98.6% (inactive); in [6] (setting [15]) it was 99.2%; in assay [6] (setting [16]), 98.6%. For the same molecule, the viability in assay [12] was 78.8% (inactive). The Her2 level in assay [2] was 93% (inactive). Further, in assay [6] (H69AR cells + 2 uM doxorubicin), the differential viability (reversal) was -0.545% (inactive). In addition, the inhibition in [7] is -5.27% (inactive); in assay [8] it was -2.54% (inactive); in [13], 1.14% (inactive). Moreover, the results for the growth inhibition in assay [9] and in assay [10] were -25.4% (inactive) and 3.08% (inactive), respectively. For the same molecule, the viability increase in [11] is -3.33% (inactive). In addition, in assay [14], the RAM network inhibition was 8.05% (inactive).
On to `Cc1nc2ccc(Br)cn2c1NC(C)(C)C`, for which the viability in [1] is 89.5%; in [3] it was 89.5% (inactive); in [4], 101% (inactive); in assay [5], 86.8% (inactive); in assay [6] (setting [15]), 86.3%; in assay [6] (setting [16]), 86.8%. Besides, in [12], the viability was 89.2% (inactive). In addition, the Her2 level in assay [2] is 103% (inactive). Besides, the differential viability (reversal) in assay [6] (H69AR cells + 2 uM doxorubicin) is 0.425% (inactive). For the same molecule, the results for the inhibition in assay [7], in assay [8] and in assay [13] were -6.58% (inactive), -10.3% (inactive) and 1.55% (inactive), respectively. Further, the growth inhibition in assay [9] was -13.4% (inactive); in assay [10], 4.22% (inactive). For the same molecule, the viability increase in assay [11] is -2.98% (inactive). Also, the RAM network inhibition in assay [14] is 1.46% (inactive).
Turning to `Cc1nc(NCc2ccc3c(c2)OCO3)c2oc3ccccc3c2n1`, the viability in [1] was 99%; in [3] it was 99% (inactive); in assay [4], 60% (inactive); in [5], 98.3% (inactive); in [6] (setting [15]) it was 107%; in assay [6] (setting [16]), 98.3%. Moreover, in assay [12], the viability was 82.7% (inactive). Moreover, the Her2 level in assay [2] was 104% (inactive). In addition, the differential viability (reversal) in assay [6] (H69AR cells + 2 uM doxorubicin) is -8.4% (inactive). Moreover, the inhibition in assay [7] was -0.93% (inactive); in assay [8] it was -2.9% (inactive); in [13], 0.65% (inactive). Moreover, the growth inhibition is -23.6% (inactive) in [9] and -6.14% (inactive) in [10]. Moreover, the viability increase in assay [11] is -0.11% (inactive). In addition, the RAM network inhibition in assay [14] is 3.7% (inactive).
`O=C(Nc1nncs1)c1ccccc1NS(=O)(=O)c1cccs1`: the viability was 99% in assay [1]; 99% (inactive) in [3]; 95.3% (inactive) in [4]; 90.2% (inactive) in [5]; 93.8% in assay [6] (setting [15]); 90.2% in assay [6] (setting [16]). Besides, the viability in [12] is 102% (inactive). In addition, the Her2 level in [2] is 110% (inactive). Further, the differential viability (reversal) in assay [6] (H69AR cells + 2 uM doxorubicin) was -3.62% (inactive). The inhibition in [7] is -4.86% (inactive); in assay [8], -11.2% (inactive); in assay [13], 2.67% (inactive). Besides, the values for the growth inhibition in assay [9] and in [10] were -20.1% (inactive) and -10.1% (inactive), respectively. For the same molecule, the viability increase in assay [11] is -1.16% (inactive). The RAM network inhibition in assay [14] is 4.37% (inactive).
